According to PubChem BioAssay:
Active and inactive are the calls of the source.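 Rule for the calls, unless noted: active = visual image review flags a hit and inhibition of aggregation exceeds 20%; inconclusive = visual hit but inhibition at or below 20%; inactive = no hit on visual image review.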

Tests used:
[1] = inhibitors of TNFa-induced NFkB p65 translocation, primary screen, imaging, HUVEC, MLSMR starter and 10KST1 sets (AID 438;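 active = inhibition above 20% together with a positive visual image hit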;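 note: compound added about 3h40 before a 20 min TNFalpha stimulation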;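 for inhibition: signal is the nuclear over cytoplasmic p65 intensity ratio per well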); conditions: HUVEC TNFa-induced p65 nuclear translocation; cell count: measured here: nuclei count (cytotoxicity indicator), at 2.08 µM; inhibition: at 2 µM, stronger effect = higher value, 0% TNFa-plus-vehicle, 100% no-TNFa wells
[2] = inhibitors of mutant huntingtin aggregation, primary screen, imaging, exon1htt(103Q)mCFP cells, high-content imaging (AID 483); conditions: exon1htt(103Q)mCFP cell line, aggregate imaging, at 2 µM; inhibition of aggregation: stronger effect = higher value; nuclei count: measured here: cell count, toxicity;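 note: compound exposure lasted 3 days before fixation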;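 for nuclei count: percent of the per-plate median nuclei count of sample wells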
[3] = inhibitors of E-selectin induction by TNFa, primary screen, imaging, HUVEC, immunofluorescence, MLSMR starter and 10KST1 sets (AID 487;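 active = visually confirmed hit in the image check and inhibition above 20%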;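 for inhibition: signal is fraction of cell area covered by stained E-selectin grains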;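 for nuclei count: 100% = median nuclei count of all wells on the same plate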); conditions: HUVEC TNFalpha-induced E-selectin immunofluorescence imaging, at 2 µM; inhibition: stronger effect = higher value; nuclei count: measured here: cell number, toxicity
[4] = target: Voltage-gated potassium channel subunit beta-2 (Rattus norvegicus) (UniProt P62483); test: KvBeta enzyme negative modulators, primary screen, biochemical, NADPH fluorescence (AID 622;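 active = fluorescence slope higher than the sample average by over 3 SD, cut at about -0.22 in these data, passing the limit was not always enough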;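 note: slope of raw intensity against log time taken from 70 to 1610 s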); conditions: recombinant KvBeta, 4-cyanobenzaldehyde reduction, at 10 µM, stronger effect = higher value
Voltage-gated potassium channel subunit beta-2 (Rattus norvegicus), sequence (P62483 whole entry, looked up): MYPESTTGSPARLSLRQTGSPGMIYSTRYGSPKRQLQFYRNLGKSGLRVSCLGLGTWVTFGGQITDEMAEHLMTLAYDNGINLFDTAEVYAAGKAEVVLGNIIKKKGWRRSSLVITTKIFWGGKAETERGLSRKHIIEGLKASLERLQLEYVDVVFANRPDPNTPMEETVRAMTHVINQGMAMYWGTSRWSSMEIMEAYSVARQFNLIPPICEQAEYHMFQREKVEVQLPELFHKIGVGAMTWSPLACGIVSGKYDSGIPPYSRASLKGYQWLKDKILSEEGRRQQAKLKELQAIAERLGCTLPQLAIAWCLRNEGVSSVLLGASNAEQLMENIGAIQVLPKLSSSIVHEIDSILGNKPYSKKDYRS

[5] = target: Voltage-gated potassium channel subunit beta-2 (Rattus norvegicus) (UniProt P62483); test: KvBeta positive modulators, primary screen, biochemical, NADPH fluorescence (AID 623;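 active = NADPH fluorescence slope more negative than the mean of all samples by about 3 SD, 99.7% confidence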;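 note: fluorescence intensity change per second fitted from 20 to 320 s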); conditions: Recombinant KvBeta, NADPH fluorescence decrease slope, 10 min; at 10 µM; stronger effect = lower value
[6] = target: Alpha-2C adrenergic receptor (Homo sapiens) (UniProt P18825); test: modulators of alpha2C/GIRK thallium flux, primary screen, cell-based, HEK293 alpha2C/GIRK1/2 (AID 624;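 active = fluorescence slope after compound addition differing from the mean of all screened samples at 99.7% confidence, in either direction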;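 note: slope of fluorescence ratio to pre-addition baseline per second over 15 to 24 s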); conditions: thallium flux BTC fluorescence, at 10 µM, actives lie on both sides
Alpha-2C adrenergic receptor (Homo sapiens), sequence (P18825 whole entry, looked up): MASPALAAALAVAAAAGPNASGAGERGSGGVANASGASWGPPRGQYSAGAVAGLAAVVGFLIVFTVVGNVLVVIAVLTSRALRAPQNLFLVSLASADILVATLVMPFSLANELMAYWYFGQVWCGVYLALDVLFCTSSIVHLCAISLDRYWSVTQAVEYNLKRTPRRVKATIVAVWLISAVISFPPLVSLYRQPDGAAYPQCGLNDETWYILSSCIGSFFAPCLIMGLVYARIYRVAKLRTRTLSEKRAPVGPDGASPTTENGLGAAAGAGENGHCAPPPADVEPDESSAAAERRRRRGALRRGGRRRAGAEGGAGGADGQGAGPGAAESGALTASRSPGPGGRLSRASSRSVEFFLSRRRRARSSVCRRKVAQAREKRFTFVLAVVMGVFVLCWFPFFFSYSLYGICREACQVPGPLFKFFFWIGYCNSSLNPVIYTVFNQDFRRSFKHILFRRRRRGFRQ

[7] = inhibitors of Sendai virus-induced IRF3 signaling, primary screen, TLR/RLR signaling modifier project, cell-based, Sendai virus stimulus, luciferase, 10K MLSCN set (AID 602276;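 active = inhibition at or above 50% at 10 µM; inactive = inhibition below 50%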;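 note: firefly luciferase from ISG56 promoter only with Renilla not read in this screen; 0% = Sendai virus plus DMSO and 100% = medium plus DMSO without virus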); conditions: HEK293 RL24 IRF3 luciferase reporter, at 10 µM, stronger effect = higher value
[8] = inhibitors of poly I:C-induced TLR3 signaling, primary screen, cell-based, poly I:C stimulus, luciferase, 10K MLSCN set (AID 602277;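 active = inhibition of the reporter signal at or above 50%; inactive = inhibition below 50%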); conditions: HEK293-TLR3 RL24 IRF3 luciferase reporter, at 10 µM, stronger effect = higher value

Compound	cell count [1]	inhibition [1]	inhibition of aggregation [2]	nuclei count [2]	inhibition [3]	nuclei count [3]	fluorescence slope [4]	NADPH fluorescence slope [5]	slope [6]	inhibition [7]	inhibition [8]
COc1cccc(-n2ccnc2SCC(=O)N2CCc3ccccc32)c1	565	-7.6% (inactive)	3% (inactive)	108%	1.1% (inactive)	89.7%	-0.536 (inactive)	-1e-05 (inactive)	0.00609 (inactive)	-3.01% (inactive)	-5.47% (inactive)
COc1cccc(-c2nc(CS(=O)(=O)CC(=O)NCc3ccc(Cl)cc3)c(C)o2)c1	840	-2.3% (inactive)	-4.4% (inactive)	122%	-41.4% (inactive)	118%	-0.554 (inactive)	1.6e-06 (inactive)	0.00669 (inactive)	-3.28% (inactive)	18% (inactive)
Cc1ccc(S(=O)(=O)NCC(=O)N(CC(=O)NCc2ccccc2)CC2CCCO2)cc1 (stereo not drawn)	341	-16.5% (inactive)	14.8% (inactive)	107%	-31.2% (inactive)	170%	-0.599 (inactive)	1.2e-05 (inactive)	0.00602 (inactive)	12.2% (inactive)	15.3% (inactive)
COc1cccc(C(=O)OCn2nnc3ccccc3c2=O)c1	592	-5.6% (inactive)	16.9% (inactive)	89.6%	-14.7% (inactive)	119%	-0.616 (inactive)	4.3e-05 (inactive)	0.00615 (inactive)	17.1% (inactive)	31.3% (inactive)
Cn1c(SCC(=O)Nc2cccc3ccccc23)nc(O)cc1=O	548	-0.9% (inactive)	-2.1% (inactive)	113%	17.2% (inactive)	120%	-0.42 (inactive)	-4.6e-05 (inactive)	0.00441 (inactive)	11.6% (inactive)	15.1% (inactive)
CCOc1cc(C(=O)N(C)Cc2cc3cc(OC)ccc3[nH]c2=O)cc(OCC)c1OCC	394	4% (inactive)	18.6% (inactive)	83.8%	-174% (inactive)	211%	-0.207 (inactive)	-1.5e-05 (inactive)	0.00515 (inactive)	15.8% (inactive)	18.6% (inactive)
CCc1[nH]nc2c1C(c1ccncc1)C(C#N)=C(N)O2 (stereo not drawn)	355	2.9% (inactive)	-6% (inactive)	109%	-29.1% (inactive)	123%	-0.507 (inactive)	-3.3e-05 (inactive)	0.00643 (inactive)	-2.35% (inactive)	3.94% (inactive)
COc1cc2nc(SCC(=O)NC3CC3)n(CCC3=CCCCC3)c(=O)c2cc1OC	688	-4% (inactive)	0.8% (inactive)	101%	-35.1% (inactive)	108%	-0.427 (inactive)	-4e-06 (inactive)	0.00342 (inactive)	14.1% (inactive)	24.7% (inactive)
O=C(CN(CCc1ccccc1)C(=O)CN1C(=O)COc2ccccc21)NCc1ccco1	571	-2.3% (inactive)	-4.1% (inactive)	55.5%	-12.8% (inactive)	97.6%	-0.468 (inactive)	-3.2e-06 (inactive)	0.00696 (inactive)	16.4% (inactive)	23.2% (inactive)
COc1ccccc1Cn1c(-c2ccco2)nc2nc3ccccc3nc21	612	-10.5% (inactive)	-8.4% (inactive)	109%	-13.1% (inactive)	117%	-0.366 (inactive)	-7.7e-06 (inactive)	0.00597 (inactive)	1.34% (inactive)	-13.9% (inactive)
CC1=C(C(=O)NCc2ccco2)C2(CCC(C)CC2)OC1=O (stereo not drawn)	438	7.7% (inactive)	22.4% (inactive)	62.3%	-20.5% (inactive)	106%	-0.513 (inactive)	-2.5e-05 (inactive)	0.00707 (inactive)	23% (inactive)	23.3% (inactive)
COc1cccc(OC)c1OCCCSc1nc(C)cc(=O)[nH]1	402	-1.6% (inactive)	1.1% (inactive)	108%	24.3% (inactive)	97.1%	-0.422 (inactive)	-2.1e-05 (inactive)	0.00519 (inactive)	-9.76% (inactive)	-3.85% (inactive)
O=C(NCC1CCCO1)c1cccc(N2CCCC2=O)c1 (stereo not drawn)	458	-18.6% (inactive)	-1.3% (inactive)	88.8%	-32.7% (inactive)	115%	-0.376 (inactive)	2.3e-06 (inactive)	0.0057 (inactive)	10.8% (inactive)	4.03% (inactive)
CS(=O)(=O)N1CCCC(C(=O)NCCCN2CCC(Cc3ccccc3)CC2)C1 (stereo not drawn)	679	-2% (inactive)	15.3% (inactive)	89.6%	-139% (inactive)	111%	-0.602 (inactive)	2e-05 (inactive)	0.00628 (inactive)	-7.21% (inactive)	-4.47% (inactive)
c1ccn2c(SCc3cn4ccsc4n3)nnc2c1	586	-7.3% (inactive)	19.5% (inactive)	90.6%	-20.5% (inactive)	111%	-0.544 (inactive)	2.4e-05 (inactive)	0.00536 (inactive)	-1.63% (inactive)	-34.1% (inactive)
Cn1c(=O)[nH]c(=O)c2c1nc(NC1CCCCC1)n2CC(=O)NC1CCCCC1	751	-14.7% (inactive)	12.1% (inactive)	90.9%	10.2% (inactive)	105%	-0.4 (inactive)	8.4e-06 (inactive)	0.00653 (inactive)	18.1% (inactive)	21.1% (inactive)
Cc1sc2ncn3ncnc3c2c1C	546	-10% (inactive)	-1.7% (inactive)	41.8%	25.3% (inactive)	102%	-0.617 (inactive)	-3.8e-05 (inactive)	0.00315 (inactive)	-16.9% (inactive)	-56.2% (inactive)
CC1=C(C)[N+](=O)C2CCCCC2N1[O-] (stereo not drawn)	705	3.9% (inactive)	13.8% (inactive)	104%	58% (inactive)	86.5%	-0.368 (inactive)	-0.000147 (inactive)	0.00784 (inactive)	-0.132% (inactive)	16.1% (inactive)
Cc1cccc(CC(=O)Nc2c3c(nn2-c2cccc(Cl)c2)CS(=O)C3)c1 (stereo not drawn)	394	1% (inactive)	-17.3% (inactive)	106%	-27.9% (inactive)	110%	-0.57 (inactive)	2.8e-05 (inactive)	0.00504 (inactive)	-10.3% (inactive)	-33.4% (inactive)
COc1ccc(N2CCN(Cc3cc(=O)oc4cc(C)c(Cl)c(C)c34)CC2)cc1	604	0.3% (inactive)	8.9% (inactive)	104%	19% (inactive)	93.1%	-0.388 (inactive)	1.5e-05 (inactive)	0.00505 (inactive)	17.9% (inactive)	12% (inactive)
Cc1sc(NC(=O)CSc2nc(N)n(CC(=O)c3ccccc3)n2)c(C#N)c1C	403	-0.8% (inactive)	-21.4% (inactive)	111%	-61.6% (inactive)	111%	-0.612 (inactive)	-2.1e-05 (inactive)	0.00622 (inactive)	-14.5% (inactive)	-21.2% (inactive)
COC(=O)c1c(C#N)c(N)nc2c1CCC2	474	-0.6% (inactive)	18.2% (inactive)	80.9%	33.1% (inactive)	92.6%	-0.00808 (active)	-2e-06 (inactive)	0.00834 (inactive)	9.2% (inactive)	8.56% (inactive)
COc1ccc(NC(=O)CSc2nnc(Cc3cccn3C)n2-c2ccc(F)cc2)cc1OC	541	-1.3% (inactive)	-0.2% (inactive)	92.7%	-59.2% (inactive)	118%	-0.588 (inactive)	-2.4e-05 (inactive)	0.00584 (inactive)	12.2% (inactive)	27.1% (inactive)
C=CCn1c(-c2cccs2)nc2nc3ccccc3nc21	546	-5.4% (inactive)	-7.5% (inactive)	90.1%	-77.5% (inactive)	141%	-0.602 (inactive)	4.4e-06 (inactive)	0.0057 (inactive)	-3.42% (inactive)	2.94% (inactive)
CCn1nc(C)c(NC(=O)c2cc(Br)ccc2Cl)c1C	497	-5.8% (inactive)	-21.4% (inactive)	111%	-17.6% (inactive)	115%	-0.445 (inactive)	-0.000104 (inactive)	0.00617 (inactive)	14.4% (inactive)	25% (inactive)
COc1ccc(N2C(=O)CC(N3CCN(c4ccccc4F)CC3)C2=O)cc1 (stereo not drawn)	698	-8.7% (inactive)	-1.9% (inactive)	108%	32.2% (inactive)	84.3%	-0.538 (inactive)	-2.3e-05 (inactive)	0.00511 (inactive)	6.58% (inactive)	10.1% (inactive)
COC(=O)c1ccc(NC(=O)CN2CCN(c3ccc(Cl)cc3)CC2)cc1	355	-11.2% (inactive)	12.9% (inactive)	101%	8.1% (inactive)	91.5%	-0.571 (inactive)	1.7e-05 (inactive)	0.00455 (inactive)	20.2% (inactive)	21.5% (inactive)
CSc1ccc(-c2nc(CSCC(=O)N3CCOCC3)c(C)o2)cc1	243	2.7% (inactive)	-6% (inactive)	89.5%	-16.1% (inactive)	101%	-0.523 (inactive)	-5.8e-05 (inactive)	0.00525 (inactive)	-23.3% (inactive)	-88.4% (inactive)
